The results in this text go back to PubChem BioAssay AID449762 (Southern Research Specialized Biocontainment Screening …, 2010).

Hit rate of the full screen: of about 330,000 compounds, about 1,900 (0.58%) were called active. Roughly 4% stayed inconclusive and do not appear here. The list is a sample of the results. Entries with a potency or affinity are not part of this list. Unmarked numbers belong to inactive results. Rule as the data show it: inconclusive = inhibition above about 70% without an active follow-up result; inactive = below that.

A short description of the assay: M. tuberculosis growth inhibition, HTS (AID 449762).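 Also: bacterial growth assessed after seven days of incubation.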 To be noted: M. tuberculosis H37Rv growth inhibition, 7H9 media; at 25 µM; hits give high values.
Consider `COc1ccc(-c2nc3c(s2)CN(S(C)(=O)=O)CC3)cc1OC`, for which the inhibition is -6.59%.
In the case of `Cc1nn(-c2ccccc2)c(Cl)c1C(=O)N(C)CC(=O)Nc1cccc(F)c1` it was 0.93%.
Consider `CCCn1c(-c2cc(OC)c(OC)c(OC)c2)nc2c1c(=O)[nH]c(=O)n2Cc1ccccc1`, for which the inhibition is -2.63%.
As for `Cc1nn(-c2ccccc2)cc1C(c1c(N)[nH]c(=S)[nH]c1=O)c1c(N)[nH]c(=S)[nH]c1=O`, the figure is 4.9%; as for `COc1ccc(NS(=O)(=O)c2ccc3nc(COc4ccc5ccccc5c4)[nH]c3c2)cc1`, 0.01%.
Take `COc1ccc(NS(=O)(=O)c2ccc3nc(COc4ccc(C#N)cc4)[nH]c3c2)cc1`: the inhibition is 4.82%.
Take `CCOc1ccc(N2C(=O)C3CC(C)=C(C)CC3C2=O)c([N+](=O)[O-])c1` (stereo not given): the inhibition is -11.3%.
With `CCCCCn1c(SC(C)C(C)=O)nc2c1c(=O)[nH]c(=O)n2C` (stereo not given), the inhibition was -12.7%.
In the case of `Cc1cc(Cl)c(OCCCN(C)C)c(Br)c1` it was 2.02%.
Take `COc1ccc2c([N+](=O)[O-])c(Cl)[nH]c2c1`: the inhibition was -1.29%.
Regarding `COc1cc2[nH]c3c(Cl)ncnc3c2cc1OC`, the inhibition is -3.36%.
In the case of `CCOC(=O)C1=C(C)OC(N)=C(C#N)C1c1c(C)nn(-c2ccccc2)c1Cl` (stereo not given), the inhibition was -3.55%.
Take `Cc1ccc2c(c1)nnn2C1CCN(CC(=O)Nc2ccc(F)cc2)CC1`: the inhibition was -1.73%.
In the case of `Cc1ccc2c(c1)nnn2C1CCN(CC(=O)c2ccc(Cl)cc2)CC1`, the inhibition is 2.57%.
Consider `CCSC(=Nc1ccccc1)C1=C(O)COC1=O`, for which the inhibition is 3.26%.
As for `OC(CNCCc1c[nH]c2ccccc12)c1ccccc1` (stereo not given), the inhibition was -1.92%.
In the case of `NCC(c1ccc(Cl)cc1Cl)c1c[nH]c2ccccc12` (stereo not given) it was 34.8%; in that of `COC(=O)c1sc(N)c(C(=O)OC)c1COC(=O)C1CC(=O)N(Cc2ccco2)C1` (stereo not given), -7.71%; in that of `CCOc1ccc(CCNS(=O)(=O)c2ccc3c(c2)NC(=O)CO3)cc1OCC`, -0.19%.
Turning to `CCOc1ccc(NCc2nc3ccccc3n2CCOc2ccccc2)cc1`, the inhibition was 33.8%.
In the case of `c1ccc(NCc2nc3ccccc3n2CCOc2ccccc2)cc1` it was 5.47%; in that of `O=[N+]([O-])c1ccc(/C=N/Nc2nc(N3CCCCCC3)nc(N3CCCCCC3)n2)o1`, -9.1%; in that of `CCNc1nc(NCC)nc(N/N=C/c2ccccc2)n1`, -2.44%.
As for `CC(C)NS(=O)(=O)c1ccc(CCC(=O)N2CCC(C(N)=O)CC2)cc1`, the figure is -7.28%; as for `Cc1ccccc1C(=O)Oc1cc(N)n(S(C)(=O)=O)n1`, -5.9%.

By inhibition is commonly meant the change of the read-out against control, counted positive when it falls.
